About 11,000 (3.1%) of roughly 360,000 compounds were called active. What follows is part of a selection rich in actives, with near analogues and random picks from the rest. A number with no mark means an inactive call. Rule as the data show it: active = activity change below about -30%; inactive = the rest.
% is scaled to controls: 0 for no effect and ±100 for the full control effect.

D(1A) dopamine receptor (Homo sapiens), sequence (P21728 whole entry, looked up): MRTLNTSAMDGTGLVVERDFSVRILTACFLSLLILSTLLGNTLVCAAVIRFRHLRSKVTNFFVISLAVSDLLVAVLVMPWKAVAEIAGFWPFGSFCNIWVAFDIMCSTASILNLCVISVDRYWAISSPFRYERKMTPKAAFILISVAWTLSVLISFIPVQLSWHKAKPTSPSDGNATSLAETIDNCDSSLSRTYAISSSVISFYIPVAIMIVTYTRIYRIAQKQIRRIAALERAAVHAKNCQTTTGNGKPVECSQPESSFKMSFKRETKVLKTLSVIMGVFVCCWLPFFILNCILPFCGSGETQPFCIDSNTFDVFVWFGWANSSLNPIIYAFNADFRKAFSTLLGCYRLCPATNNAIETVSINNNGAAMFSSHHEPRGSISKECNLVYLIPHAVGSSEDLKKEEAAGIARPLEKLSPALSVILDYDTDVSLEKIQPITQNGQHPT

This assay addresses D(1A) dopamine receptor (Homo sapiens) (UniProt P21728). The experiment in a line: Antagonist of Human D 1 Dopamine Receptor: qHTS. The following applies: HEK293 TREx D1 cells, calcium flux, dopamine EC80; at 10 µM; stronger effect = lower value. Put shortly:
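Kinetic fluorescence of a calcium dye serves as the read-out. D1-expressing Hek293 Trex cells, induced overnight at 30 C, are exposed to compound for 180 s before an EC80 dopamine addition, then read 180 s further.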
On the technique in general: In qHTS, concentration-response curves come from the screen itself.
`COC(=O)c1c(C)[nH]c(C(=O)NCCc2ccc(S(N)(=O)=O)cc2)c1C`: the activity change, negative = inhibition was 2.29%.
With `CCCOc1ccc(C(=O)Nc2ccc3oc(-c4cccc(Cl)c4Cl)nc3c2)cc1`, the activity change, negative = inhibition was 6.25%.
With `COc1ccccc1NC(=O)c1cc(C2CC2)nc2c1c(C)nn2-c1ccc(C)cc1`, the activity change, negative = inhibition is 3.81%.
For `CCN(Cc1ccccc1)S(=O)(=O)c1cc(C(=O)O)ccc1OC`, the activity change, negative = inhibition is 27.7%.
Take `CCCS(=O)(=O)N1CCCC(C(=O)NCCN2CCCCC2C)C1` (centres undefined): the activity change, negative = inhibition is -41.8% (active).
As for `Cc1ccc(Cl)cc1NC(=S)N(CCN(C)C)Cc1cccs1`, the figure is -0.901%.
Turning to `O=C(c1ccco1)N1CCN(C(=O)C2CC(c3ccc(F)cc3)=NO2)CC1` (centres undefined), the activity change, negative = inhibition was -3.06%.
In the case of `CCc1ccc(-n2nc(C)c3c(C)cc(=O)n(CC(=O)Nc4ccc(F)cc4C)c32)cc1`, the activity change, negative = inhibition is -6.21%.
As for `COc1ccc(C)cc1S(=O)(=O)Nc1cc2c3c(c1)CCC(=O)N3CCC2`, the figure is -35% (active).
As for `COc1cccc(Cn2c(SCc3ccc(C(=O)N4CCC(C)CC4)cc3)nc3ccncc32)c1`, the figure is -10.8%; as for `COc1ccc(CN2CCCC(N3CCc4ccccc4C3)C2)c(O)c1` (centres undefined), -0.568%.
Turning to `O=C(Nc1ccc([N+](=O)[O-])cc1)C1CC12CCC2` (centres undefined), the activity change, negative = inhibition is -56.8% (active).
For `CC(C)N(Cc1nnc(-c2ccc(Cl)cc2)o1)C(=O)C1=COCCO1`, the activity change, negative = inhibition was 2.43%.
For `FC(F)(F)Oc1ccc(NC(=S)NCc2ccccc2)cc1` the value was -19.3%; for `COc1cc(OC)c(-n2c(C)cc(C=O)c2C)cc1Cl`, 14.6%.
For `CC1(C)CN=C(N2CCN(c3ncnc4sc5c(c34)CCCC5)CC2)S1` the value was -2.14%; for `C=CCSc1nsc(NC(=O)Nc2cccc(C(C)=O)c2)n1`, -31.6% (active).
In the case of `Cc1cccc(C)c1NC(=O)c1ccc(CN2CCc3ccccc3C2)cc1`, the activity change, negative = inhibition was -14.8%.
For `COc1ccc(Cn2ccn(Cc3cccc(OC)c3)c(=O)c2=O)cc1` the value was -44.5% (active); for `O=S(=O)(c1ccc(C2CCCCC2)cc1)N1CCN(c2ccc(Cl)c(Cl)c2)CC1`, 14.7%; for `Cc1ccc(CN2CCC(CNC(=O)c3cnn(-c4ccc(C)cc4)c3C3CCN(C(=O)OC(C)(C)C)CC3)CC2)cc1`, 1.49%.
As for `CCOc1ncccc1C(=O)NCCc1ccc(OC)cc1`, the figure is 8.92%; as for `Cn1c(SCc2ccc(F)cc2)nnc1-c1ccncc1`, 5.13%; as for `Cc1ccc(Cl)cc1NC(=O)Cc1ccc(-n2c(C)nc3cccnc32)cc1`, 13%.
As for `Cn1nc(-c2ccccc2)c(CSc2cccc(Cl)c2)c1Cl`, the figure is 2.15%.
For the molecule `Cc1ccc(-c2nc(SCc3ccc(Br)cc3)n3[nH]c(=O)cc3n2)cc1`, the activity change, negative = inhibition was -5.43%.
For `COc1ccc(CCNC(=O)CN2CCC(n3nnc4cc(F)ccc43)CC2)cc1OC` the value was -3.98%; for `Cc1ccc(-n2c3nc(=O)[nH]c(=O)c-3cc3c(Cl)cccc32)cc1`, 7.04%; for `O=C(Nc1cc(C(F)(F)F)ccc1Cl)c1cc2nc(-c3ccc4c(c3)OCO4)cc(C(F)(F)F)n2n1`, 12.4%.
Turning to `CCCCN(CC)C(=O)c1c[nH]c2ccc(S(=O)(=O)Nc3cccc(OC)c3)cc2c1=O`, the activity change, negative = inhibition was 16.9%.
For `CCCn1c2ccccc2c2cnn(CC(=O)NCC3CCN(Cc4ccc(C)cc4)CC3)c(=O)c21` the value was -18.2%.
As for `Cc1cc(Cl)ccc1OCCCC(=O)Nc1cccc(-n2cnnn2)c1`, the figure is -32.2% (active).
As for `CCc1ccc(C(CNc2nc(C(F)(F)F)nc3ccccc23)N(C)C)cc1` (centres undefined), the figure is 26.8%; as for `Cc1ccc(Cn2c(CNC(=O)Cc3cccc(C)c3)nc3cccnc32)cc1`, -3.78%; as for `O=C(CC1Oc2ccc(Cl)cc2NC1=O)NCc1ccccc1` (centres undefined), -13.4%.
As for `CCOc1ccc(-c2nonc2NC(=O)c2oc3ccc(CC)cc3c2C)cc1`, the activity change, negative = inhibition is -6.14%.
As for `O=C(CSc1nccn1-c1ccc(F)cc1)Nc1cccc2ccccc12`, the figure is 43.1%.
For `COc1ccc(Cl)cc1NC(=O)CCC(=O)c1ccc(C)cc1` the value was 0.782%; for `CC(=O)Nc1ccc(NS(=O)(=O)c2cc(C)sc2C)cc1`, -48.1% (active); for `Cc1cc(OCC(=O)NC2CCN(C)CC2)ccc1[N+](=O)[O-]`, -13%.
With `CCOC(=O)c1nnn2c3ccccc3c(=O)n(C)c12`, the activity change, negative = inhibition was -10.2%.
As for `COc1ccc2cc(CNc3ccc(OC)c(OC)c3)c(=O)n(CC(=O)Nc3ccccc3F)c2c1`, the activity change, negative = inhibition was -14.2%.
As for `CC(C)c1ccc(N2CCN(C(=O)c3ccccc3NC(=O)/C=C(\C(=O)O)c3ccccc3)CC2)cc1`, the figure is -3.41%; as for `CCN(CC)CCn1c(N)c(S(=O)(=O)c2ccccc2)c2nc3ccccc3nc21`, -52.8% (active); as for `O=C(NCC(c1ccco1)S(=O)(=O)c1cccs1)c1ccc(F)cc1` (centres undefined), -7.39%.
For `CCN(Cc1ccccc1)C(=O)Cc1ccc(OC)c(S(=O)(=O)N2CCOCC2)c1` the value was -8.6%; for `NS(=O)(=O)c1ccc(CNC(=O)c2cccc(S(=O)(=O)N3CCc4ccccc43)c2)cc1`, -4.68%.
For `O=C1NC(c2ccccc2)Oc2ccccc21` (centres undefined) the value was 3.6%.
Take `Cc1ccc(Cl)cc1NC(=O)CSc1nccn1C`: the activity change, negative = inhibition is -34.7% (active).
In the case of `O=C1C(C=NCC2CCCO2)=C(O)c2ccccc21` (centres undefined), the activity change, negative = inhibition is -0.787%.
For `CCOC(=O)c1c(C)[nH]c(CCC(=O)NCCCN2CCN(c3cc(C)ccc3C)CC2)c1C`, the activity change, negative = inhibition was -11.7%.
As for `C#CCOCCOCCOCCNc1nc(N2CCN(C(=O)C(Cc3ccc(O)cc3)n3cc(C(N)CC(C)C)nn3)CC2)nc(N2CCN(C(=O)C(Cc3ccc(O)cc3)n3cc(C(N)C(C)CC)nn3)CC2)n1` (centres undefined), the figure is -10.5%; as for `Cc1oc2ccc(O)c(CN3CCCCC3)c2c1C(=O)Nc1cccc(C(F)(F)F)c1`, 11.6%.
As for `O=C(CCSCc1ccccc1F)N1CCN(c2ccc(Cl)cc2)CC1`, the figure is -33.3% (active); as for `COc1cc(C2c3c(oc4ccccc4c3=O)C(=O)N2c2nc(C)c(C)s2)ccc1O` (centres undefined), 6.01%.
For `COc1ccc(-c2onc(C)c2C)cc1S(=O)(=O)NCc1cccs1` the value was -23.8%; for `COc1ccc(C(CC(=O)N2CCN(c3ccccc3)CC2)c2c(O)cc(OC)cc2OC)cc1` (centres undefined), 29.6%; for `Cc1ccccc1C(=O)OC1OC(=O)C(Cl)=C1Nc1ccccc1` (centres undefined), -22.8%.
`CC(C)(C)N1C(=O)[C@H]2[C@@H](c3ccc(Br)cc3)N3C(=O)N(c4cccc(Cl)c4)C(=O)[C@@]3(C)[C@H]2C1=O`: the activity change, negative = inhibition is -17.7%.
As to `Cc1ccc(NC(=O)CNCc2ccccn2)cc1S(=O)(=O)N(C)C`, the activity change, negative = inhibition is -15%.
On to `CCCN1CCc2nc(N3CCN(C)CC3)ncc2C1`, for which the activity change, negative = inhibition was -15.6%.
As for `N#CC(C(=O)c1ccc(S(=O)(=O)N2CCCCCC2)cc1)c1nc2ccccc2[nH]1` (centres undefined), the figure is -22.2%; as for `Cc1cc(C)cc(OCC(=O)Nc2ccc(S(=O)(=O)Nc3ccccn3)cc2)c1`, -0.845%; as for `COc1ccc(CC(=O)Nc2nnc3n2CCS3)cc1OC`, 29.1%.
For `CCOC(=O)c1c(NC(=O)/C=C/c2ccc(OC)cc2)sc2c1CCC(C)C2` (centres undefined) the value was -4.93%; for `CCN(CC)c1ccc(NC(=O)CN2CCN(CC(=O)Nc3ccc(Cl)cc3)CC2)cc1`, 7.6%; for `CCOC(=O)CSC1=Nc2ccccc2C2=NC(CCC(=O)NCc3ccc(F)cc3)C(=O)N12` (centres undefined), 7.77%.
`Cc1ccc(S(=O)(=O)c2nc(NCCCn3ccnc3)sc2Cl)cc1`: the activity change, negative = inhibition is 8.73%.
For `COc1cc(CN2CCN(Cc3ccc(C)cc3)CC2)c([N+](=O)[O-])cc1OC` the value was 5.79%; for `C/C=C/C(=O)OCc1csc(CC(=O)Nc2ccccc2C)n1`, -6.19%; for `CC(=O)Nc1cccc(OCC(=O)/C=C2\N(C)c3ccccc3C2(C)C)c1`, -35.4% (active).
For `COc1ccccc1CNS(=O)(=O)c1ccc(C)cc1` the value was -13.9%; for `C#CCOCCOCCOCCNc1nc(N2CCN(C(=O)CCCCCCCCCCNC(=O)[C@H]([C@@H](C)CC)n3cc(CCCCN=C(N)N)nn3)CC2)nc(N2CCN(C(=O)CCCCCCCCCCNC(=O)[C@H](CO)n3cc(CCCSC)nn3)CC2)n1`, 6.53%; for `CCOc1ccccc1C(=O)NC1(C(F)(F)F)NC(=O)N(CCc2ccc(OC)c(OC)c2)C1=O` (centres undefined), 12%.
For `CCOc1ccccc1NC(=O)Cn1nnc(C(=O)Nc2ccc(C)c(C)c2)c1N` the value was 6.21%; for `O=S(=O)(NCC1CN(S(=O)(=O)c2ccc3c(c2)OCCO3)C1)c1c(F)cccc1F`, 2.66%.
On to `COc1cccc(CNC(=O)Cn2ncn3c(cc4ccccc43)c2=O)c1`, for which the activity change, negative = inhibition was 2.91%.
For `Cn1cc(C(=O)c2ccc(Cl)cc2Cl)cc1C(=O)NN` the value was -37.3% (active); for `O=[N+]([O-])/C=C/c1ccc2c(ccn2Cc2ccccc2)c1`, -37.9% (active).
For `COc1ccccc1NC(=O)CN1C(=O)c2ccccc2Sc2ccc(C(=O)N3CCCC3)cc21` the value was 9.27%; for `O=C(O)C(c1ccccc1)C1(O)CCCCC1` (centres undefined), -1.48%; for `CCOC(=O)C(Cc1ccccc1)NC(=O)CCc1c(C)nc2c(c(C)nn2-c2ccc(C)c(C)c2)c1C` (centres undefined), -20.6%.
`CN1CCN(c2ccc(S(=O)(=O)Nc3ccccc3)cc2[N+](=O)[O-])CC1`: the activity change, negative = inhibition was -46.5% (active).
As to `COc1cccc(C2=CC(=O)C[C@H](c3ccc(OC)c(OC)c3)C2)c1`, the activity change, negative = inhibition was -42.8% (active).
Regarding `CCOC(=O)CSc1nnc(CNc2nc(-c3ccccc3)cs2)n1C`, the activity change, negative = inhibition was -37.1% (active).
As for `CN1CCN(c2ccc([N+](=O)[O-])c(Sc3nc4ccccc4[nH]3)c2)CC1`, the figure is -1.85%.
For `CC(C)(C)OC(=O)N1CCC(c2c(C(=O)NCCc3ccsc3)cnn2-c2ccc(F)cc2F)CC1` the value was -6.33%; for `CCC(CC)c1nnc(NC(=O)C2=COCCO2)s1`, -42.7% (active).
As for `O=S1(=O)CCN2C(=N1)SC1=C2CCN(Cc2ccccc2)C1`, the figure is 2.33%.
